Experiments:
Assay in all cases: DAPPL (digital affinity profiling via proximity ligation, sequencing); 10 mM Tris-HCl pH 7.5, 50 mM NaCl, 1 mM DTT, 4% glycerol, room temperature, 30 min; GST-TFs on glutathione beads, 16-mer random dsDNA library, 0.1% formaldehyde crosslink after washing; high values mean tight binding
FLI1 = target: T1, FLI1 (Homo sapiens, UniProt Q01543 1-452); conditions: protein: recombinant; tags: N-terminal GST; dsDNA, one strand shown
T1 sequence: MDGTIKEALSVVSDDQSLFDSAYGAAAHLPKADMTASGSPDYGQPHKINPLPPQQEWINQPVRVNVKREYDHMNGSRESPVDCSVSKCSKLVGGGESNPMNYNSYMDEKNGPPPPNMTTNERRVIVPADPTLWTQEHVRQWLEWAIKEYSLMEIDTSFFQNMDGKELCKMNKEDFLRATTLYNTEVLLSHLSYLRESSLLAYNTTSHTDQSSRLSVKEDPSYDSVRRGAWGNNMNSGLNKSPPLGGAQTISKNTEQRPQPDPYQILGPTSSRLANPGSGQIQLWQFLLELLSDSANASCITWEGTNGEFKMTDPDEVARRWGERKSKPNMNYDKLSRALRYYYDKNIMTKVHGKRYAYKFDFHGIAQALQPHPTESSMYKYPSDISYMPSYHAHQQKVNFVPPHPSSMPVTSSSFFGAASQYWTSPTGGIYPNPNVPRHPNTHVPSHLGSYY
Procedure, shortened: (§1)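 A tag-only sample was pooled with DNA-barcoded human transcription factors that had been expressed in yeast as GST fusions and captured on glutathione beads. The pools were incubated for 30 min at room temperature with 200 nmole of a random double-stranded 16-mer DNA library in Tris/NaCl/DTT/glycerol buffer, then washed, crosslinked with 0.1% formaldehyde, proximity-ligated (BsaI/T4 ligase, 1 h, 37 °C), PCR-amplified and sequenced on an Illumina NextSeq500. Binding signal is each hexamer's read frequency for a factor divided by its frequency for the tag-only sample.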

ELK1 = target: T2, ELK1 (Homo sapiens, UniProt P19419 1-428); conditions: protein: recombinant; tags: N-terminal GST; dsDNA, one strand shown
T2 sequence: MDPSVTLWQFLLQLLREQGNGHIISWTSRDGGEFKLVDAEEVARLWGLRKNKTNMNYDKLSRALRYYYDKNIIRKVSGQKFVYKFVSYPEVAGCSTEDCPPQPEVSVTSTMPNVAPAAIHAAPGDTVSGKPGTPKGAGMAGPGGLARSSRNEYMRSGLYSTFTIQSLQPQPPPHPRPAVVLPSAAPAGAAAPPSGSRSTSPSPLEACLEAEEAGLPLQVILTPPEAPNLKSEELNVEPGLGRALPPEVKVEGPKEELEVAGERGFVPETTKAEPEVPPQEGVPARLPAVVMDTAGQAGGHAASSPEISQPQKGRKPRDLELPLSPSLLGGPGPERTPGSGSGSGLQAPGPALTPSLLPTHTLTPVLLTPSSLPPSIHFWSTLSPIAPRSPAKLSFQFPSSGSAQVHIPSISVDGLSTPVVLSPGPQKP
Procedure, shortened: as §1

GABPA = target: T3, GABPA (Homo sapiens, UniProt Q06546 1-454); conditions: protein: recombinant; tags: N-terminal GST; dsDNA, one strand shown
T3 sequence: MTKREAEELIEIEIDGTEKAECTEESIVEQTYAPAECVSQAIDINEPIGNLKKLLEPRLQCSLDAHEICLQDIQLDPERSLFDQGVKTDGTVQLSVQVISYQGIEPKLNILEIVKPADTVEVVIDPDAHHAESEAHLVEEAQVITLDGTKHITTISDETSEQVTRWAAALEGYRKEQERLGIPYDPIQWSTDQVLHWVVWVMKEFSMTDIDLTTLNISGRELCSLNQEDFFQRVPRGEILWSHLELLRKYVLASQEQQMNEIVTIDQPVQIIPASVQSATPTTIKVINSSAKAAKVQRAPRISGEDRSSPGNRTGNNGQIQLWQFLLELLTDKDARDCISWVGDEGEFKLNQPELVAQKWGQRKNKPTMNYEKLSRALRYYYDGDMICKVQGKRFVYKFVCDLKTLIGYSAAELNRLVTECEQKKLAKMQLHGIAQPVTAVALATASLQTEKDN
Procedure, shortened: as §1

ERG = target: T4, ERG (Homo sapiens, UniProt P11308 1-479); conditions: protein: recombinant; tags: N-terminal GST; dsDNA, one strand shown
T4 sequence: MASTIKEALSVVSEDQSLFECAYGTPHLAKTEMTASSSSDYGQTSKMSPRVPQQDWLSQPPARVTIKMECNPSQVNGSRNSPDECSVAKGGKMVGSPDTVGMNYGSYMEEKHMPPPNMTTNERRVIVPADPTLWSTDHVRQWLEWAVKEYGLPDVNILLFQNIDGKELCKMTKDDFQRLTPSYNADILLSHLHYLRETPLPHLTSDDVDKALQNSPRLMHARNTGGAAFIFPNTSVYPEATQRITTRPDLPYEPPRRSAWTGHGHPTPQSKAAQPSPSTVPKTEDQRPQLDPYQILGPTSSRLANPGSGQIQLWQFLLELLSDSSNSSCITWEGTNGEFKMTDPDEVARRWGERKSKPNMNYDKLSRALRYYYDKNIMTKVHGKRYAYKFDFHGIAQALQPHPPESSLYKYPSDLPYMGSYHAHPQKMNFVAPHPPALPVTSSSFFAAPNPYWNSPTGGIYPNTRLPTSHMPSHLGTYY
Procedure, shortened: as §1

ELF1 = ELF1 (Homo sapiens, UniProt P32519 1-619); conditions: protein: recombinant; tags: N-terminal GST; dsDNA, one strand shown
Procedure, shortened: as §1

EHF = target: T5, EHF (Homo sapiens, UniProt Q9NZC4 1-300); conditions: protein: recombinant; tags: N-terminal GST; dsDNA, one strand shown
T5 sequence: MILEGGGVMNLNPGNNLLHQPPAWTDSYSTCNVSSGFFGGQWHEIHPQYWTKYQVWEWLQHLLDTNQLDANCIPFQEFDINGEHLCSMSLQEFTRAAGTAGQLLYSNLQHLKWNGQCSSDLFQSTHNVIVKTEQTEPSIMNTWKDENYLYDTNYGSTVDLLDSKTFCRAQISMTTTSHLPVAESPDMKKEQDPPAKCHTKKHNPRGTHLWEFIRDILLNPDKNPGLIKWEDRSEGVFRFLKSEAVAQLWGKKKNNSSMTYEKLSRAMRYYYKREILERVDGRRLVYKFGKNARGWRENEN
Procedure, shortened: as §1

SPI1 = SPI1 (Homo sapiens, UniProt P17947 1-270); conditions: protein: recombinant; tags: N-terminal GST; dsDNA, one strand shown
Procedure, shortened: as §1

SPIB = SPIB (Homo sapiens, UniProt Q01892 1-262); conditions: protein: recombinant; tags: N-terminal GST; dsDNA, one strand shown
Procedure, shortened: as §1

ELK3 = target: T6, ELK3 (Homo sapiens, UniProt P41970 1-407); conditions: protein: recombinant; tags: N-terminal GST; dsDNA, one strand shown
T6 sequence: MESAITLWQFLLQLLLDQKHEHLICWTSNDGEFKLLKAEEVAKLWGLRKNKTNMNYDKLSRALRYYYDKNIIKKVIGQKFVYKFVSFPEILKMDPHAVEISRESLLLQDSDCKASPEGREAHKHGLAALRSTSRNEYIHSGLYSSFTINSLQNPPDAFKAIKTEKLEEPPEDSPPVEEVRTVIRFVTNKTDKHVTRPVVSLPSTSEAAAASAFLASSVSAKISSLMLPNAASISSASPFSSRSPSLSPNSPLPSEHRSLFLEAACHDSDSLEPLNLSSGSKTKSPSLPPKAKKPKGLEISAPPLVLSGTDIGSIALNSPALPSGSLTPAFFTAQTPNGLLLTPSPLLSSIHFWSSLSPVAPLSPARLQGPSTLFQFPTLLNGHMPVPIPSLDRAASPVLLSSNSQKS
Procedure, shortened: as §1

FEV = target: T7, FEV (Homo sapiens, UniProt Q99581 1-238); conditions: protein: recombinant; tags: N-terminal GST; dsDNA, one strand shown
T7 sequence: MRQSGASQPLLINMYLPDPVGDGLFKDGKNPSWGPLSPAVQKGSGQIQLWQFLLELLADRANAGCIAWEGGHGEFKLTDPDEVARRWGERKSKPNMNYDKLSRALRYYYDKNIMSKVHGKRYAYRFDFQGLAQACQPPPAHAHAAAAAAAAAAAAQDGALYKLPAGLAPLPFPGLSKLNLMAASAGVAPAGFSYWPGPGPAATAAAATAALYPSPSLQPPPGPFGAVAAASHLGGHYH
Procedure, shortened: as §1

ETV5 = ETV5 (Homo sapiens, UniProt P41161 1-510); conditions: protein: recombinant; tags: N-terminal GST; dsDNA, one strand shown
Procedure, shortened: as §1

HSF1 = HSF1 (Homo sapiens, UniProt Q00613 1-529); conditions: protein: recombinant; tags: N-terminal GST; chain copies: 3; dsDNA, one strand shown
Procedure, shortened: as §1

SPIC = target: T8, SPIC (Homo sapiens, UniProt Q8N5J4 1-248); conditions: protein: recombinant; tags: N-terminal GST; dsDNA, one strand shown
T8 sequence: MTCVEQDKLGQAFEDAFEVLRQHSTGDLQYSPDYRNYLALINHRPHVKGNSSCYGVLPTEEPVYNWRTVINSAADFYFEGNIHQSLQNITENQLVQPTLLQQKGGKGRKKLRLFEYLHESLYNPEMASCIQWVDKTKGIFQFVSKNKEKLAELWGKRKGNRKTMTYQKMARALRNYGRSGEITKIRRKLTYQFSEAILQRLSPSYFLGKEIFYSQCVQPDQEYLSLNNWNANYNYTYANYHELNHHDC
Procedure, shortened: as §1

ELF4 = ELF4 (Homo sapiens, UniProt Q99607 1-663); conditions: protein: recombinant; tags: N-terminal GST; dsDNA, one strand shown
Procedure, shortened: as §1

ELK4 = target: T9, ELK4 (Homo sapiens, UniProt P28324-2 1-405); conditions: protein: recombinant; tags: N-terminal GST; dsDNA, one strand shown
T9 sequence: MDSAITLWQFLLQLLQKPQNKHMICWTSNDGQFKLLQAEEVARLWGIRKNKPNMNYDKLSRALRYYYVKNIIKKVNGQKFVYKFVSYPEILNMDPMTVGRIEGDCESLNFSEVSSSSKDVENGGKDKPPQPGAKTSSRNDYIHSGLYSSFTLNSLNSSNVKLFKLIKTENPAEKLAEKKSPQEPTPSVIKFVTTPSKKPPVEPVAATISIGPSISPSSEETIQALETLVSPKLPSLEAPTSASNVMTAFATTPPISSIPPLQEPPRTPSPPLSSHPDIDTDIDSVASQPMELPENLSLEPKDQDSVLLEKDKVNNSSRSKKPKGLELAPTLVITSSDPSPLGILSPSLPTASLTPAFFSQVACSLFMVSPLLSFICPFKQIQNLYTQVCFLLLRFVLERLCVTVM
Procedure, shortened: as §1

ETV2 = target: T10, ETV2 (Homo sapiens, UniProt O00321 1-342); conditions: protein: recombinant; tags: N-terminal GST; dsDNA, one strand shown
T10 sequence: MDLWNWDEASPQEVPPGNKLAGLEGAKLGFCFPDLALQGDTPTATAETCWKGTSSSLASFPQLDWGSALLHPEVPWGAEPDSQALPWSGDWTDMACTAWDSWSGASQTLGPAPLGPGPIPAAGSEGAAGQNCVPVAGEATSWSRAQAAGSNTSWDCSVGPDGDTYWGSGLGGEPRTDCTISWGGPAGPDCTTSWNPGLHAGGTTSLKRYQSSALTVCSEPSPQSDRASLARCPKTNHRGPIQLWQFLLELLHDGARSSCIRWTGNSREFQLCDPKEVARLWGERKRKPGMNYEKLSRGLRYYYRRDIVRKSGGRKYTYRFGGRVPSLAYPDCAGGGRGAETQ
Procedure, shortened: as §1

ELF3 = target: T11, ELF3 (Homo sapiens, UniProt P78545 1-371); conditions: protein: recombinant; tags: N-terminal GST; dsDNA, one strand shown
T11 sequence: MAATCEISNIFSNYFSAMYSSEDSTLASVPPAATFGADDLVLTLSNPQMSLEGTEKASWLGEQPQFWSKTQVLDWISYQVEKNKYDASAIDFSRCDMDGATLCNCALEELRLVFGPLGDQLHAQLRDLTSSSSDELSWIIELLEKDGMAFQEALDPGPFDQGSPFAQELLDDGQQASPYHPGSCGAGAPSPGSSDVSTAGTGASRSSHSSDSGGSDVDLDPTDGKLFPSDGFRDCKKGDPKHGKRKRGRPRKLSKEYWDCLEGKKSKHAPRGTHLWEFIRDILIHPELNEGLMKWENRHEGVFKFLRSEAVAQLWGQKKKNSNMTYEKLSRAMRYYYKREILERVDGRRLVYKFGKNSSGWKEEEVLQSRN
Procedure, shortened: as §1

CRX = CRX (Homo sapiens, UniProt O43186 1-299); conditions: protein: recombinant; tags: N-terminal GST; dsDNA, one strand shown
Procedure, shortened: as §1

ETV1 = ETV1 (Homo sapiens, UniProt P50549 1-477); conditions: protein: recombinant; tags: N-terminal GST; dsDNA, one strand shown
Procedure, shortened: as §1

CRX, sequence (O43186 whole entry): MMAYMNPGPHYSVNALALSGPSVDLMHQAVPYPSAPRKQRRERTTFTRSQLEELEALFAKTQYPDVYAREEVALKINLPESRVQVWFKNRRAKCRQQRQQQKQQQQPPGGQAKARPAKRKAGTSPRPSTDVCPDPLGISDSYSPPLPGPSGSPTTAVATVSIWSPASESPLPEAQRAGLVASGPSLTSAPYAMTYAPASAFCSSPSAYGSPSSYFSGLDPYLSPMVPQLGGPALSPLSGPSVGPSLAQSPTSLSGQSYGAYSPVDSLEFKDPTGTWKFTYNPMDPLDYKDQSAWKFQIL
ELF4, sequence (Q99607 whole entry): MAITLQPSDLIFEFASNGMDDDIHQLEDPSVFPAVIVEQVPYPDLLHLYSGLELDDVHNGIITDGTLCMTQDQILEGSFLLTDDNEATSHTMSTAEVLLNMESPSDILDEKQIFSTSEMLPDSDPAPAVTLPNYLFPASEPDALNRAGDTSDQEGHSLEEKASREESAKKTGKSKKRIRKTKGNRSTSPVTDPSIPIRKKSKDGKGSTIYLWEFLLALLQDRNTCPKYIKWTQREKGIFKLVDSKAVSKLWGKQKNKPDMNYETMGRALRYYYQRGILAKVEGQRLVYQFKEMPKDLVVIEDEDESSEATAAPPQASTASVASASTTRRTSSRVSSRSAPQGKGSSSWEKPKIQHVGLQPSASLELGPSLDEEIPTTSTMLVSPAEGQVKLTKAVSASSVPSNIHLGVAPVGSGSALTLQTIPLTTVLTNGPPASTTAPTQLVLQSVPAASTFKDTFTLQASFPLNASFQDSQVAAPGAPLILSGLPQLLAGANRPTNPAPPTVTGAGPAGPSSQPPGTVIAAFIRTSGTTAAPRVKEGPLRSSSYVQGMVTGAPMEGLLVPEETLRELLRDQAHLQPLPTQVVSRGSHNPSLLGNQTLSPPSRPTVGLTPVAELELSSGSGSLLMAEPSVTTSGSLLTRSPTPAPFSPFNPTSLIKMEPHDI
SPIB, sequence (Q01892 whole entry): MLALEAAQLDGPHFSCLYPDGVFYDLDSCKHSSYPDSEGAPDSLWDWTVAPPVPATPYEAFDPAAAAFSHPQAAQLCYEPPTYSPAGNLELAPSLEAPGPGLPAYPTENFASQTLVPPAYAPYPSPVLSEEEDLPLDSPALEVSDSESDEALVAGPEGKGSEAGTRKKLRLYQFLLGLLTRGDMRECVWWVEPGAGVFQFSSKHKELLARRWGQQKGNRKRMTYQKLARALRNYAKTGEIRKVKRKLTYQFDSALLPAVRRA
ELF1, sequence (P32519 whole entry): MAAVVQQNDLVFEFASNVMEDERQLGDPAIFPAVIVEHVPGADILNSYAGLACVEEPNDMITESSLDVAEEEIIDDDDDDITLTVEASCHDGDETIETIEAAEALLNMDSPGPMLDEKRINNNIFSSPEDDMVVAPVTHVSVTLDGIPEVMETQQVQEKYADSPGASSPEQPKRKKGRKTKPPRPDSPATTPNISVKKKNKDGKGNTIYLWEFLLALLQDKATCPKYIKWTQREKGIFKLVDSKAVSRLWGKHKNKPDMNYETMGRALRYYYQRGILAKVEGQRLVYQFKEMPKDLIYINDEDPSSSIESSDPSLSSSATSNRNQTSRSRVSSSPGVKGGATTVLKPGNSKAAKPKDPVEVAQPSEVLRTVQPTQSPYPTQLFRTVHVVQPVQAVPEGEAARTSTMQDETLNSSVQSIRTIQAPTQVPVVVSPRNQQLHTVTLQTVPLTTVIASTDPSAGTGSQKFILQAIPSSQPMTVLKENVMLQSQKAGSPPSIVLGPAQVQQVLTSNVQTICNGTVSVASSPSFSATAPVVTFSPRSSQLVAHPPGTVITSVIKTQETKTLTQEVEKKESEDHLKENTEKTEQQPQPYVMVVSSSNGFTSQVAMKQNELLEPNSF
ETV5, sequence (P41161 whole entry): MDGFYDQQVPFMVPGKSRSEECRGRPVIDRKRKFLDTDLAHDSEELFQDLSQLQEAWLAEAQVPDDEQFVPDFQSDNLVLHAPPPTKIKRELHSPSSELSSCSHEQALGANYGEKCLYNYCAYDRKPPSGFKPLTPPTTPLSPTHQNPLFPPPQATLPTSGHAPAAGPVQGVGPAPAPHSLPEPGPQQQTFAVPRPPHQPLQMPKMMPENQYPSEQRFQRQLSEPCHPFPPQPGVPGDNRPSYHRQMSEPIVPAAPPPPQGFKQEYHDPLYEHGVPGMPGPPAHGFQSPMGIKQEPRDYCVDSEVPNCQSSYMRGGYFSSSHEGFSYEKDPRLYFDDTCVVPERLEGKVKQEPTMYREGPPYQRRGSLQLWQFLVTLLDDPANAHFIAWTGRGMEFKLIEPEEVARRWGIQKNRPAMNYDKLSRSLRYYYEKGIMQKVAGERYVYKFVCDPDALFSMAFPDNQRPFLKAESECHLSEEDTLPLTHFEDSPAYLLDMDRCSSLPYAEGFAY
ETV1, sequence (P50549 whole entry): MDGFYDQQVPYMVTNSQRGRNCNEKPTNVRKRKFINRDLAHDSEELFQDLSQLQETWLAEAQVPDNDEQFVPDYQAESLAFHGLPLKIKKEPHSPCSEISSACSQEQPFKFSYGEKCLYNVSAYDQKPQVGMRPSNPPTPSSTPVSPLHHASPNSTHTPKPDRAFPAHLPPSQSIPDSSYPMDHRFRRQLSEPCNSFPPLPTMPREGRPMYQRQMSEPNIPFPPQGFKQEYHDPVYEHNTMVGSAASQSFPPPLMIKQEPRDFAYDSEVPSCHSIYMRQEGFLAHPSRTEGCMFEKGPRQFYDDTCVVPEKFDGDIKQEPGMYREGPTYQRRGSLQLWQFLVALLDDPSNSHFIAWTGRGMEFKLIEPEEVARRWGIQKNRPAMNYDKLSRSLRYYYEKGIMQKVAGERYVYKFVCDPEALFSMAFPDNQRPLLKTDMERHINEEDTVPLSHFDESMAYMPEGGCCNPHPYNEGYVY
HSF1, sequence (Q00613 whole entry): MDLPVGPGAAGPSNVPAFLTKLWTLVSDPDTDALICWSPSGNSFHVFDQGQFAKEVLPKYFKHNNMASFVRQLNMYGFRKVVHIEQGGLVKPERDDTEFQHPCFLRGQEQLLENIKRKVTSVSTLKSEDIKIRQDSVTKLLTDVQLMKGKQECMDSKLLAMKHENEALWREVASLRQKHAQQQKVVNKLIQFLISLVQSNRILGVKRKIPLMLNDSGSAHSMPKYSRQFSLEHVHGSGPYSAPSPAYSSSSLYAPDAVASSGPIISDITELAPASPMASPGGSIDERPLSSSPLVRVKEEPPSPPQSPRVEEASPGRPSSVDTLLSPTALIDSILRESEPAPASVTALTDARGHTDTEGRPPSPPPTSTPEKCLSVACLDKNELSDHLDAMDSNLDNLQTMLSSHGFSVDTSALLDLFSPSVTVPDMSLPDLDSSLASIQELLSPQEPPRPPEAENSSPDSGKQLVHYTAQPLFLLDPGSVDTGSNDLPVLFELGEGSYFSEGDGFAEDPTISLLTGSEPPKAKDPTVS

For AATCTG, the binding signal (FLI1) was 1.48 fold enrichment (6-mer frequency, TF over GST control), the binding signal (ELK1) was 1.33 fold enrichment (6-mer frequency, TF over GST control) and the binding signal (GABPA) was 1.49 fold enrichment (6-mer frequency, TF over GST control). The binding signal (ERG) was 1.46 fold enrichment (6-mer frequency, TF over GST control), the binding signal (ELF1) was 1.48 fold enrichment (6-mer frequency, TF over GST control) and the binding signal (EHF) was 1.31 fold enrichment (6-mer frequency, TF over GST control). The binding signal (SPI1) was 1.42 fold enrichment (6-mer frequency, TF over GST control), the binding signal (SPIB) was 1.51 fold enrichment (6-mer frequency, TF over GST control) and the binding signal (ELK3) was 1.34 fold enrichment (6-mer frequency, TF over GST control). The binding signal (FEV) was 1.41 fold enrichment (6-mer frequency, TF over GST control), the binding signal (ETV5) was 1.4 fold enrichment (6-mer frequency, TF over GST control) and the binding signal (HSF1) was 2.17 fold enrichment (6-mer frequency, TF over GST control). For the same sequence, the binding signal (SPIC) was 1.52 fold enrichment (6-mer frequency, TF over GST control), the binding signal (ELF4) was 1.57 fold enrichment (6-mer frequency, TF over GST control) and the binding signal (ELK4) was 1.55 fold enrichment (6-mer frequency, TF over GST control). The binding signal (ETV2) was 1.45 fold enrichment (6-mer frequency, TF over GST control), the binding signal (ELF3) was 1.47 fold enrichment (6-mer frequency, TF over GST control) and the binding signal (CRX) was 2.75 fold enrichment (6-mer frequency, TF over GST control). For the same sequence, the binding signal (ETV1) was 1.58 fold enrichment (6-mer frequency, TF over GST control).

— paper PMC7862700, “An all-to-all approach to the identification of sequence-specific readers for epigenetic DNA modifications on cytosine”
